Assay [1] has as its system Human papillomavirus type 1a protein E7 (residues 44-93). Nature of the assay: HPV1a E7 fragment binders on microarrays, primary screen, biochemical, small-molecule microarray, residues 44-93, 635 nm fluorescence (AID 1108).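 Further: E7 fragment applied at 1 µg/mL in TBST for 1 h at 4 C; score combines spot fluorescence with its signal to noise ratio.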 Particulars: small-molecule microarray binding, fluorescence 635 nm; higher = more signal.
Assay [2] is described as follows: modulators of HCV replicon luciferase signal, primary screen, HCV replication inhibitor project, Huh7 cells, luciferase reporter (AID 1109).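 Further: huh7 hepatoma cells harbouring a luciferase neomycin HCV replicon reporter; luciferase luminescence as measure of HCV replicon replication; test concentration not given here.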 Particulars: 48 h, higher = more signal. In general terms: Replicon systems follow genome replication, usually without infectious particles.
For assay [3], the target named is Left-right determination factor 2 (Homo sapiens) (UniProt O00292). The assay can be described thus: LEFTY2 binders on small-molecule microarrays, primary screen, biochemical, small-molecule microarray, 635 nm fluorescence scan (AID 1110). Particulars: LEFTY2 binding, higher = more signal.
Left-right determination factor 2 (Homo sapiens), sequence (O00292 whole entry, looked up): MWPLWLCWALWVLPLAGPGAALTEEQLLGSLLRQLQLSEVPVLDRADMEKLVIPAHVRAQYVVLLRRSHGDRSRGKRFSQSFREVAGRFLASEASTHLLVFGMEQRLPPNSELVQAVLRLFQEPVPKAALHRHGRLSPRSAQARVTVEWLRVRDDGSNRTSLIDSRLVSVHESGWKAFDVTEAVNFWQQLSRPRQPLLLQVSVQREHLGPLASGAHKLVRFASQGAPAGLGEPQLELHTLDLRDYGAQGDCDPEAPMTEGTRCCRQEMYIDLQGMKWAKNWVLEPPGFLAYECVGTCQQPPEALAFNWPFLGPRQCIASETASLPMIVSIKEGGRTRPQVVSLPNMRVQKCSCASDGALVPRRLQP
For assay [4], the target named is Calmodulin-1 (Homo sapiens) (UniProt P0DP23). The assay can be described thus: CALM1 binders on microarrays, EGTA buffer, profiling panel, biochemical, small-molecule microarray, Cy5-labelled CALM1 (AID 1111).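 Further: labelled calmodulin applied in Tris saline Tween buffer holding calcium plus EGTA and DTT.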 Particulars: Cy5-CALM1 binding fluorescence, higher = more signal.
Assay [5] has the same target. Nature of the assay: calcium-bound CALM1 binders on microarrays, profiling panel, artefact control for SMM control-protein annotation, biochemical, small-molecule microarray, Cy5-labelled CALM1, plus calcium (AID 1112).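 Further: score merges spot fluorescence with signal to noise from triplicate slides.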 Particulars: Cy5-CALM1 binding fluorescence, higher = more signal.
A short description of assay [6]: small-molecule microarray binders of probe aWnt5a, primary screen, biochemical, biotinylated probe, 635/667 nm fluorescence (AID 1113).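 Further: score merges 667 nm fluorescence intensity with signal-to-noise per printed feature.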 Conditions: higher = more signal.
Assay [7] in a line: small-molecule microarray binders of probe aShh, primary screen, biochemical, biotinylated probe, 635/667 nm fluorescence (AID 1114).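 Further: probe is biotin-labelled aShh protein from a stem cell growth factor screen; measures binding of labelled protein to compounds printed on the slide; score merges feature fluorescence at 667 nm with signal-to-noise.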 Particulars: higher = more signal.
A short description of assay [8]: small-molecule microarray binders of probe aNog, primary screen, biochemical, biotinylated probe, 635/667 nm fluorescence (AID 1115).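 Further: probe is biotinylated aNog protein used at 0.15 µg/mL for 1 h at 4 C; z-score combines 667 nm fluorescence of each spot with its signal to noise.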 Conditions: higher = more signal.
The target in assay [9] is Torsin-1A-interacting protein 1 (Homo sapiens) (UniProt Q5JTV8). The assay can be described thus: LAP1 binders from COS7 cell lysate, primary screen, small-molecule microarray, 635/667 nm fluorescence (AID 1116). Particulars: COS7-hLAP1 lysate binding, 635 nm fluorescence, higher = more signal.
Torsin-1A-interacting protein 1 (Homo sapiens), sequence (Q5JTV8 whole entry, looked up): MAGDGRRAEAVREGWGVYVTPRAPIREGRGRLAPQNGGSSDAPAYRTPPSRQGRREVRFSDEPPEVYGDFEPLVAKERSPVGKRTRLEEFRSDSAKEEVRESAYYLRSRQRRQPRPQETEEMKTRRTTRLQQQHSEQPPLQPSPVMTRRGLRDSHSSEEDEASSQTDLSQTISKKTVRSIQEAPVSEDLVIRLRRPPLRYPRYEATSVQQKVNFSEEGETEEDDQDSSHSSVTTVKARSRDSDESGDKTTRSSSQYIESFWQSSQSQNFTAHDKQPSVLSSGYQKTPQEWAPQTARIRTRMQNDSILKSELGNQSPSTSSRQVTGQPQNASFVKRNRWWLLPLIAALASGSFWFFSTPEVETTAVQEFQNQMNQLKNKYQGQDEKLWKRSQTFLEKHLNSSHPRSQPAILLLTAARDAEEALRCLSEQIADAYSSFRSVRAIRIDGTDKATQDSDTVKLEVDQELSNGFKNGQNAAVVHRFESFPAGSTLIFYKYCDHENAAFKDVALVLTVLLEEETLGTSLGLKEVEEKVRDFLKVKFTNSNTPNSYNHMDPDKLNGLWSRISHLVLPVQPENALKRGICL
The target in assay [10] is Alpha-bungarotoxin (Bungarus multicinctus) (UniProt P60615). The assay can be described thus: alpha-bungarotoxin binders on microarray, profiling panel, artefact control for SMM control protein annotation, biochemical, small-molecule microarray, Alexa647 label, 635/667 nm fluorescence (AID 1117). Particulars: alpha-BTX-A647 binding fluorescence, higher = more signal.
Alpha-bungarotoxin (Bungarus multicinctus), sequence (P60615 whole entry, looked up): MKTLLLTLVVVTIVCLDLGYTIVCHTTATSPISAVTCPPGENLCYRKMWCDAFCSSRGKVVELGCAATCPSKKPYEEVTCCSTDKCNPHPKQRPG
Another assay addresses Albumin (Bos taurus) (UniProt P02769). The assay can be described thus: bovine serum albumin binders on microarray, profiling panel, artefact control for SMM control protein annotation, biochemical, small-molecule microarray, Alexa647 label, 635/667 nm fluorescence (AID 1118).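 Further: score merges 667 nm emission intensity and signal-to-noise per printed compound spot.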 Conditions: BSA-A647 binding, fluorescence 635 nm, higher = more signal.
Assay [11] can be described thus: small-molecule microarray binders of probe aXIP, primary screen, biochemical, NeuroSMM set, 635/667 nm fluorescence (AID 1119).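 Further: probe is the protein aXip251-270 applied at 1 µg/mL to compound-printed slides; binding of probe to printed compounds measured as 667 nm fluorescence plus signal to noise.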 Conditions: higher = more signal, called active from +8 up or from −8 down.
The nature of assay [12]: small-molecule binders of probe aNOTCH3, primary screen, biochemical, small-molecule microarray, 635/667 nm fluorescence (AID 1120).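 Further: probe is a biotin-tagged antibody raised against NOTCH3 rather than NOTCH3 protein; score merges spot fluorescence near 667 nm with spot signal to noise.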 Particulars: higher = more signal.
Assay [13] can be described thus: small-molecule binders of probe aNOTCH2, primary screen, biochemical, small-molecule microarray, 635/667 nm fluorescence (AID 1121).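 Further: score merges feature fluorescence read at 667 nm with its signal to noise.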 Conditions: higher = more signal.
For assay [14], the target named is Carbonic anhydrase 2 (Homo sapiens) (UniProt P00918). Nature of the assay: CAII small-molecule binders, profiling panel, biochemical, small-molecule microarray, Alexa647-labelled CAII (AID 1122). Particulars: CAII-A647 binding fluorescence, higher = more signal.
A short description of assay [15]: COS7 lysate on small-molecule microarray, probe aHis, 635 nm (AID 1123).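 Further: z-score combines 667nm fluorescence intensity with signal-to-noise per printed compound spot.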 Conditions: COS7 cell lysate, fluorescence, higher = more signal.
Assay [16] is described as follows: compound binding in COS7 lysate, probe aLAP1, primary screen, cell lysate, small-molecule microarray (AID 1124).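 Further: lysate comes from COS7 cells expressing LAP1 and is applied at 0.3 µg/mL; score merges spot fluorescence near 667 nm with signal-to-noise over triplicate slides.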 Conditions: probe aLAP1, fluorescence, higher = more signal.
The subject of a further assay is Sam68 (KHDRBS1). The assay can be described thus: Sam68 small-molecule binders, primary screen, biochemical, small-molecule microarray, 635 nm fluorescence (AID 1125).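 Further: score merges 667 nm channel intensity with signal to noise over triplicate slides.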 Particulars: small-molecule microarray binding, higher = more signal.
Assay [17] has as its system Chordin-like protein 2 (CHRDL2). Nature of the assay: CHRDL2 small-molecule binders, primary screen, biochemical, small-molecule microarray, 635 nm fluorescence (AID 1126).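 Further: printed compound slides probed with Chrdl2 protein at 4 µg/mL for 1 h at 4 C; score merges 667 nm emission intensity with signal to noise over three replicate slides.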 Particulars: small-molecule microarray binding, fluorescence 635 nm; higher = more signal.
For assay [18], the target named is Concanavalin-A (Canavalia ensiformis) (UniProt P02866). The assay can be described thus: ConA small-molecule binders, primary screen, artefact control for SMM control protein annotation, biochemical, small-molecule microarray, Alexa647 label, 635 nm (AID 1127).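 Further: z combines 667 nm emission intensity with signal-to-noise across three replicate slides.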 Particulars: ConA-A647 binding fluorescence, higher = more signal.
Concanavalin-A (Canavalia ensiformis), sequence (P02866 whole entry, looked up): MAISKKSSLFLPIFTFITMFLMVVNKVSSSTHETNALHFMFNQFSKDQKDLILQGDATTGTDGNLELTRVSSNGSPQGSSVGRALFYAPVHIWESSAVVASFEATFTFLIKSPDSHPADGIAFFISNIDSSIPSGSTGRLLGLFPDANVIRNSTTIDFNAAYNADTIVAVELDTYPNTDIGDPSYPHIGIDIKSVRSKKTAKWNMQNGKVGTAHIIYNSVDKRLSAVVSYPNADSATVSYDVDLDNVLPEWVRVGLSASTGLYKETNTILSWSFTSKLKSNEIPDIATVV

Activity calls are given as the source filed them.

The record followed here is PubChem BioAssay.

Albumin (Bos taurus), sequence (P02769 whole entry, looked up): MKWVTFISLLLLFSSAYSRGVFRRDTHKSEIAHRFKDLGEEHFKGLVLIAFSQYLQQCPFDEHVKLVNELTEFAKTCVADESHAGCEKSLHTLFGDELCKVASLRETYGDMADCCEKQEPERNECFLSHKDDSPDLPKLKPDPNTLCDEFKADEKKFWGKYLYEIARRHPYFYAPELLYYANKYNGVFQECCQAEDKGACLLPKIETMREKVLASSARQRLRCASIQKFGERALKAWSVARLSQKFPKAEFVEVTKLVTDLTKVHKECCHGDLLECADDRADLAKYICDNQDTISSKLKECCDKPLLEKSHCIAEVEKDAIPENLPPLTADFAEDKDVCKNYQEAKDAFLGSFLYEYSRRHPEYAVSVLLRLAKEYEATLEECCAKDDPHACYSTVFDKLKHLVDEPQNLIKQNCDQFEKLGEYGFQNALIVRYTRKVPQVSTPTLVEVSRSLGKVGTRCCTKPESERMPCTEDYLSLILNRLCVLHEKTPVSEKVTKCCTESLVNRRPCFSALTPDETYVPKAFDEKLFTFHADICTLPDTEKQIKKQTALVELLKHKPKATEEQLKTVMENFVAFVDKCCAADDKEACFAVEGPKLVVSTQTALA

With `CC(=O)NCCCC[C@@H]1NC(=O)[C@@H]2C[C@H](C(=O)NCCCCCCN)[C@H](c3cccc(OCCO)c3)N2C1=O`, the composite z-score in assay [1] is 0.601; in assay [3], -0.535; in assay [4] it was 1.47; in [5], 1.35; in assay [6], -0.0519; in assay [7] it was -0.0066. The composite z-score in assay [8] is -0.153; in assay [9], 1.79; in [10], 2.15; with Albumin (Bos taurus), 0.851; in assay [12] it was -0.0682; in [13], -0.149. For the same compound, the composite z-score in [14] was 0.779; in assay [15], 1.72; in [16] it was 1.89; in the assay on Sam68 (KHDRBS1), 1.12; in assay [17], -0.878; in assay [18], 1.12. Further, in [2], the z-score was -0.69. Moreover, the composite Z-score in assay [11] was 0.801 (inactive).
As to `[N-]=[N+]=NCc1ccccc1[C@@H]1OC(c2ccc(OCCCO)cc2)=N[C@]1(Cc1ccccc1N=[N+]=[N-])C(=O)NCCN1CCOCC1`, the composite z-score is 1.4 in assay [1]; 0.466 in assay [3]; 0.969 in assay [4]; 0.0714 in [5]; 0.0944 in [6]; -0.0289 in [7]. In addition, the composite z-score in [8] was 0.597; in [9] it was 0.495; in assay [10] it was 0.446; in the assay with Albumin (Bos taurus), 0.741; in assay [12], 0.202; in assay [13], -0.0219. Also, the composite z-score in assay [14] is 0.828; in assay [15], 2.14; in assay [16], 1.01; in the assay with Sam68 (KHDRBS1) it was 1.31; in assay [17], 0.32; in [18] it was 0.863. In assay [2], this compound showed a z-score of -1.66. For the same compound, in assay [11], the composite Z-score was 0.215 (inactive).
As to `COc1ccc([Si](C)(C)[C@@H]2[C@@H](CC(=O)N3Cc4ccccc4C[C@H]3CO)O[C@]3(C(=O)N(c4ccccc4)c4ccccc43)[C@H]2C)cc1`, the composite z-score came to 1.38 in [1]; 0.671 in assay [3]; 1.75 in assay [4]; 1.36 in assay [5]; 0.418 in [6]; 0.293 in [7]. Besides, the composite z-score in assay [8] was 1.14; in assay [9], 0.553; in assay [10] it was 1.26; with Albumin (Bos taurus), -0.104; in [12] it was 0.146; in assay [13] it was 0.0018. The composite z-score in assay [14] is 0.429; in [15] it was 1.21; in assay [16], 0.339; in the assay on Sam68 (KHDRBS1), 1.3; in assay [17], 0.943; in assay [18], 0.869. Moreover, the z-score in assay [2] is -4.41. In addition, the composite Z-score in assay [11] was 8.06 (active).
For the compound `COCCCNC(=O)[C@@]1(c2ccc([N+](=O)[O-])cc2)CC(=O)N(CC23CC4CC(CC(C4)C2)C3)[C@@H]1c1ccc(CO)cc1I`, the composite z-score in [1] was 0.952; in assay [3] it was -0.381; in assay [4] it was 0.425; in assay [5] it was 0.729; in [6] it was -0.104; in assay [7], 0.337. In addition, the composite z-score was 0.536 in [8]; 0.157 in assay [9]; 1.22 in assay [10]; 0.0824 in the assay with Albumin (Bos taurus); -0.0751 in assay [12]; -0.0561 in [13]. Moreover, the composite z-score in [14] is 0.126; in [15], 1.61; in assay [16], 0.159; with Sam68 (KHDRBS1), 0.745; in assay [17] it was -0.348; in [18], 0.905. In assay [2], this compound showed a z-score of -3.15. Besides, in assay [11], the composite Z-score was 0.197 (inactive).
Turning to `NC(=O)[C@H]1[C@@H]2C(=O)O[C@@H](c3ccccc3)[C@@H](c3ccccc3)N2[C@@H](c2ccc(O)cc2)[C@]12C(=O)Nc1ccccc12`, the composite z-score was -0.0092 in [1]; -0.194 in assay [3]; -0.408 in assay [4]; 0.517 in assay [5]; -0.0124 in assay [6]; -0.214 in assay [7]. For the same compound, the composite z-score in assay [8] was -0.0753; in assay [9], -0.428; in [10], -1.15; in the assay with Albumin (Bos taurus), 0.295; in assay [12], -0.307; in assay [13], -0.173. The composite z-score in assay [14] is 0.769; in [15], -0.115; in [16] it was 0.0182; in the assay with Sam68 (KHDRBS1) it was -0.783; in assay [17] it was -1.22; in assay [18], -0.411. The same compound displayed a z-score in assay [2] of -0.449. Also, in assay [11], the composite Z-score is 0.355 (inactive).
